Compound activity (PubChem)
Anthrax LF prot: anthrax lethal factor protease inhibition. P15917. multiplex microsphere protease cleavage assay, LF. inhibition, % at 10 µM. 0.12% of 360,000 active
Autofluor counter: flagged as autofluorescent in microsphere protease counterscreen | compound autofluorescence counterscreen, microsphere flow cytometry; active compounds read high | fluorescence intensity (test concentration not listed) | 3.1% of 360,000 active; in the data active = fluorescence intensity above about 16000; inconclusive = no clear call, values can overlap the other calls
BoNT-F LC inh: inhibitors of Botulinum neurotoxin F light chain protease. inhibition, % at 10 µM. 0.22% of 360,000 active. Multiplex microsphere protease cleavage assay, flow cytometry; in the data active = inhibition above about 35%, passing the limit was not always enough; inconclusive = no clear call, values can overlap the other calls
MazF activator: increases E. coli MazEF RNase cleavage of RNA; AID 504720; activation, % at 20 µM; P0AE70; FAM/BHQ RNA-DNA oligo cleavage fluorescence, 5 h; 0.32% of 350,000 active; in the data active = activation above about 50%
BoNT-A LC inh2: BoNT A light chain protease inhibition | multiplex microsphere protease substrate cleavage, flow cytometry | inhibition, % at 10 µM | 0.17% of 360,000 active
BH1578 lux ind: quorum light induction in luxS cqsA deficient V. cholerae. 0.16% of 350,000 active. activation, % at 18.7 µM. V. cholerae BH1578 lux reporter, luminescence, 6 h; in the data active = activation mostly above about 9.7%, no sharp cut-off; inconclusive = no clear call, values can overlap the other calls; inactive = mostly below about 3.7%
Numbers stand for hits; - = inactive; ? = inconclusive; . = no result shown; + = active, no number. Only some compounds are listed: those with a hit (about 3.9% of all), similar ones and a draw of the others. Rule as the data show it, unless noted: active = inhibition above about 30%; inconclusive = no clear call, values can overlap the other calls; inactive = below that.

SMILES	Anthrax LF prot	Autofluor counter	BoNT-F LC inh	MazF activator	BoNT-A LC inh2	BH1578 lux ind
O=C(c1cc(-c2cccs2)on1)N1CCc2ccccc2C1	-	22720	-	-	-	-
CCN1/C(=C\C=C2\C(=O)N(C)C(=S)N2C)Sc2ccccc21	-	-	-	-	-	-
CCc1ccc(CNCCc2ccccc2F)cc1	-	-	-	-	-	-
Cc1ccc(C)c(S(=O)(=O)C(C#N)c2nc3ccccc3nc2N2CCCC2)c1 (centres undefined)	-	20606	-	-	-	-
O=C(OCc1ccccc1F)c1ccc2c(c1)-c1ccccc1C2=O	-	19102	-	-	-	-
c1ccc(-c2nc3ccccc3nc2-c2ccccn2)nc1	-	22188	-	-	-	-
CCOC(=O)c1ccc(NC(=O)C2(c3ccc(OC)cc3)CCOCC2)cc1	-	-	-	60.5	-	-
C[C@H](NC(=O)Cn1cncn1)c1ccccc1	-	17083	-	-	-	-
CCCC12CN3CC(C)(CN(C1)C3c1ccco1)C2=O (centres undefined)	-	-	-	-	-	-
Cc1ccc(C(=O)COC(=O)c2cn(-c3ccccc3)nc2-c2ccccc2)cc1[N+](=O)[O-]	-	-	-	-	-	-
CCc1nnc(NC(=O)CSCc2cc(=O)n3ccsc3n2)s1	-	-	-	-	-	-
O=c1[nH]c2ccc(N=Cc3c(O)ccc4cc(Br)ccc34)cc2[nH]1	-	-	-	256.0	-	-
Cc1ccc(S(=O)(=O)N2CCN(C(=O)CN3CCc4ccccc4C3)CC2)cc1	-	21614	-	-	-	-
Cc1ccc(-c2nnc(SCC(=O)O)n2N)cc1	-	22439	-	-	?	-
CCOC(=O)Cc1c(C)nc2c(C#N)c[nH]n2c1=O	-	23050	-	-	-	-
Nc1nnc(CCN2C(=O)CSC2=O)s1	-	24168	-	-	-	-
O=C(Nc1ccc(-c2nc3cc(NC(=O)c4cccs4)ccc3o2)cc1)c1cccs1	-	22139	-	-	-	-
COc1ccc2c(c1)C1=NN(/C(C)=C/C(C)=O)C(c3ccc(F)cc3)C1CC2 (centres undefined)	-	-	-	-	-	-
NC(=O)CSc1nnc(-c2ccc(S(=O)(=O)N3CCCC3)cc2)o1	-	-	-	-	-	-
COc1ccc(NCc2ccc([N+](=O)[O-])s2)c(OC)c1	-	-	-	-	-	-
Nc1cc(Br)c(N)c(Br)c1	-	24247	-	-	-	-
Cc1ccc(CSc2nnc(-c3ccc(S(=O)(=O)N4CCCC4)cc3)o2)cc1	-	22758	-	-	-	-
Cc1cc(NC(=O)CCC(=O)N2CCC3(CC2)OCCO3)no1	-	23557	-	-	-	-
Cc1cc(C)nc(NN2C(=O)/C(=C/c3ccc(O)cc3)SC2=S)n1	-	-	-	-	-	-
Cc1ccc(C)c(S(=O)(=O)Nc2ccc(O)cc2)c1	-	-	-	-	-	-
SMILES	Anthrax LF prot	Autofluor counter	BoNT-F LC inh	MazF activator	BoNT-A LC inh2	BH1578 lux ind
COc1ccc(CNC(=O)COC(=O)c2cccs2)cc1	-	-	-	-	-	-
Cc1ccc(-n2c(C)nnc2SCC(=O)NNC(=O)c2ccco2)cc1	-	-	-	-	-	-
CCOC(=O)C(C)C1(O)c2ccccc2-c2ncccc21 (centres undefined)	-	23373	-	-	?	-
CCOC(=O)N1CCN(S(=O)(=O)c2ccc(F)c(C(=O)Nc3cccc(Cl)c3C)c2)CC1	-	-	-	-	-	-
Cc1cc(/C=C\c2nc(O)c([N+](=O)[O-])c(=O)[nH]2)c(C)n1-c1ccccc1	-	-	-	-	-	-
COC(=O)/C(C#N)=C1/C=Cc2ccccc2N1C	-	-	-	-	-	-
O=C(NNC(=S)Nc1ccccc1)c1ccco1	-	22369	-	-	?	-
CCOC(=O)C1=C(N)OC2=C(C(=O)CCC2)C12C(=O)N1c3c(ccc(C)c32)C(C)=CC1(C)C (centres undefined)	-	-	-	-	-	-
CCOC(=O)c1c(C)n(C)c2ccc(OC(C)C(=O)OC)cc12 (centres undefined)	-	-	-	-	-	-
COc1ccc(-n2cc3ccc([N+](=O)[O-])cc3n2)cc1	-	-	-	-	-	-
O=C(Nc1cccc(-c2cn3cccnc3n2)c1)c1ccc2c(c1)OCO2	-	19449	-	-	?	-
CCOC(=O)C(=Cc1ccc(-c2ccsc2C(=O)OC)o1)C(=O)OCC	-	22339	-	-	-	-
CC(=O)c1cccc(OCC(=O)Nc2ccccc2N2CCOCC2)c1	-	-	-	-	-	-
O=C(Nc1ccccc1C(=O)NCc1ccco1)c1ccco1	-	17328	-	-	-	-
CCOc1cc(S(=O)(=O)N2CCCC2)ccc1Cl	-	-	-	-	-	-
Cc1ccccc1NC(=O)c1csc2c1CCCC2	-	20804	-	-	-	-
Cc1ccc(S(=O)(=O)N2CCN(C(=O)COC(=O)COc3ccccc3)CC2)cc1	-	20093	-	-	-	-
CC(C)CCN1C(N(C)C)=NC[C@@H]1C	-	-	-	-	-	26
COc1ccc(NC(=O)CSc2ccccn2)cc1OC	-	-	-	-	-	.
CN1CCC(N2CCN(C3CN(C4CCCCC4)S(=O)(=O)C3)CC2)CC1 (centres undefined)	-	-	-	.	-	.
COc1ccc(N2C(=O)CC(SCCc3nc4ccccc4[nH]3)C2=O)cc1 (centres undefined)	-	19552	-	-	-	-
NC(=O)C1CCN(c2ccc(C(F)(F)F)cc2[N+](=O)[O-])CC1	-	21870	-	-	-	-
COC(=O)[C@]1(C)N[C@H](c2ccc(-c3ccc(Cl)c(Cl)c3)c(OC)c2)[C@@H]2C(=O)N(C)C(=O)[C@@H]21	-	-	-	-	-	-
O=C1C=CN(C2OC(CO)C(O)C2O)C(=O)C1 (centres undefined)	-	-	-	-	-	-
CCOC(=O)C1CCN(Cc2ccc(OC)c(C)c2OC)CC1	-	16792	-	-	-	-
SMILES	Anthrax LF prot	Autofluor counter	BoNT-F LC inh	MazF activator	BoNT-A LC inh2	BH1578 lux ind
Cc1cc(F)cc(-c2cc(C(=O)NCC3CCCCC3)[nH]n2)c1	-	-	-	.	-	-
O=C(Nc1cc2c3c(c1)CC(=O)N3CCC2)C1CCCCC1	-	-	-	-	-	-
CCn1c(SCC(=O)NCc2ccccc2)nnc1-c1c[nH]c2ccccc12	-	22868	-	-	-	-
CC(OC(=O)CNC(=O)c1ccc(F)cc1)C(=O)Nc1ccc(S(=O)(=O)N2CCOCC2)cc1 (centres undefined)	-	-	-	-	-	-
Cc1nn(C(C)C(=O)NC2C(=O)N3C(C(=O)O)=C(CSc4nnnn4C)CSC23)cc1Cl (centres undefined)	-	-	-	-	-	25.2
CC(C)n1nnnc1C1c2ccccc2C(=O)N1CCOc1ccccc1 (centres undefined)	-	-	-	.	-	.
